In the supplement of paper PMC12494721:
Counter-ions that a name gives are not always drawn.

Key:
Conditions in all cases: incubation time: 27 h, anaerobic, 37 °C;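 for the amine columns active = adjusted P below 0.05 in both replicates with a change the same way and a mean fold change under 0.8 or over 1.25; inactive = the rest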
[1] = tested on: Clostridium sporogenes DSM 1664; experiment: growth (OD595) fold change vs plate DMSO controls (fold change (ratio)); higher = more growth
Method in brief: (§1)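 Anaerobic mGAM cultures in 96-well plates were grown for 27 h at 37 °C, and absorbance was then read at 595 nm. After blank and compound background correction with 20 µM compound solutions in water, a calibration factor of 5 gave OD. Growth is the fold change relative to the median of each plate's DMSO controls. Values are means of 2 biological replicates, with fold changes above 1.5 set to NA.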

Escherichia coli IAI1 [2] = experiment: as above
Method in brief: as §1

[3] = tested on: Klebsiella aerogenes DSM 30053; experiment: as above
Method in brief: as §1

[4] = tested on: Ruminococcus gnavus DSM 108212; experiment: as above
Method in brief: as §1

[5] = tested on: Klebsiella aerogenes DSM 30053; experiment: fold change of Histamine concentration vs plate DMSO controls (fold change (ratio)); higher = more amine produced, active = hit call of the paper (significant change in both replicates, either direction)
Method in brief: (§2)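 In 80 µL wells, cultures of four gut bacterial strains in mGAM started at OD 0.1 before a 1:1 dilution and grew anaerobically at 37 °C for 27 h. Compounds were added to 20 µM final, except sweeteners at 50 µM final. After extraction of whole cultures with cold acetonitrile/methanol plus 0.1% formic acid and centrifugation, amines were measured by LC–triple-quadrupole MS in dynamic MRM mode against external calibration curves, with within-batch drift correction. Values give fold change over DMSO controls on the same plate, averaged across 2 biological replicates.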

[6] = tested on: Clostridium sporogenes DSM 1664; experiment: fold change of Tryptamine concentration vs plate DMSO controls (fold change (ratio)); higher = more amine produced, active = hit call of the paper (significant change in both replicates, either direction)
Method in brief: as §2

[7] = tested on: Ruminococcus gnavus DSM 108212; experiment: as above
Method in brief: as §2

Escherichia coli IAI1 [8] = experiment: fold change of Putrescine concentration vs plate DMSO controls (fold change (ratio)); higher = more amine produced, active = hit call of the paper (significant change in both replicates, either direction)
Method in brief: as §2

[9] = tested on: Klebsiella aerogenes DSM 30053; experiment: as above
Method in brief: as §2

Escherichia coli IAI1 [10] = experiment: fold change of Cadaverine concentration vs plate DMSO controls (fold change (ratio)); higher = more amine produced, active = hit call of the paper (significant change in both replicates, either direction)
Method in brief: as §2

[11] = tested on: Klebsiella aerogenes DSM 30053; experiment: as above
Method in brief: as §2

[12] = tested on: Ruminococcus gnavus DSM 108212; experiment: fold change of 2-Phenylethylamine concentration vs plate DMSO controls (fold change (ratio)); higher = more amine produced, active = hit call of the paper (significant change in both replicates, either direction)
Method in brief: as §2

Compound	growth [1]	growth (Escherichia coli IAI1 [2])	growth [3]	growth [4]	fold change of Histamine concentration [5]	fold change of Tryptamine concentration [6]	fold change of Tryptamine concentration [7]	fold change of Putrescine concentration (Escherichia coli IAI1 [8])	fold change of Putrescine concentration [9]	fold change of Cadaverine concentration (Escherichia coli IAI1 [10])	fold change of Cadaverine concentration [11]	fold change of 2-Phenylethylamine concentration [12]
CCn1cc(C(=O)O)c(=O)c2cnc(N3CCNCC3)nc21 [Pipemidic acid] (20 µM)	0.963	0	0.465	1.01	0.949 (inactive)	1.01 (inactive)	0.93 (inactive)	0.313 (active)	1.06 (inactive)	1.81 (active)	1.01 (inactive)	0.934 (inactive)
CN(C)CCOC(C)(c1ccccc1)c1ccccn1 (stereo not drawn) [Doxylamine succinate] (20 µM)	1.13	0.972	1.01	1.05	1.01 (inactive)	0.943 (inactive)	0.988 (inactive)	1.01 (inactive)	1.01 (inactive)	0.924 (inactive)	1 (inactive)	0.891 (inactive)
CC(=O)O[C@H]1C(=O)[C@@]2(C)[C@H]([C@H](OC(=O)c3ccccc3)[C@]3(O)C[C@H](OC(=O)[C@H](O)[C@@H](NC(=O)c4ccccc4)c4ccccc4)C(C)=C1C3(C)C)[C@]1(OC(C)=O)CO[C@@H]1C[C@@H]2O [Paclitaxel] (20 µM)	1.04	1.03	1.05	0.944	0.885 (inactive)	0.975 (inactive)	1.08 (inactive)	1.04 (inactive)	0.969 (inactive)	1.03 (inactive)	1.03 (inactive)	1.07 (inactive)
Cc1ccc(/C(=C\CN2CCCC2)c2ccccn2)cc1 [Triprolidine hydrochloride] (20 µM)	1.08	1.01	0.998	1.1	1.05 (inactive)	1.02 (inactive)	1.01 (inactive)	1.09 (inactive)	1.02 (inactive)	0.797 (inactive)	0.987 (inactive)	0.986 (inactive)
CC(C)OC(=O)CCC/C=C\C[C@@H]1[C@@H](CC[C@@H](O)CCc2ccccc2)[C@H](O)C[C@@H]1O [Latanoprost] (20 µM)	0.975	1	0.984	1.44	1.11 (inactive)	0.828 (inactive)	0.542 (active)	0.928 (inactive)	1.04 (inactive)	0.939 (inactive)	1 (inactive)	0.649 (inactive)
COc1cc(-c2ccc(=O)[nH]n2)ccc1OC(F)F [Zardaverine] (20 µM)	1.12	0.946	1.09	0.984	0.932 (inactive)	0.971 (inactive)	0.994 (inactive)	0.953 (inactive)	0.987 (inactive)	1.01 (inactive)	0.997 (inactive)	0.952 (inactive)
O=C(NCC(O)CO)c1c(I)c(C(=O)NCC(O)CO)c(I)c(N(CCO)C(=O)CO)c1I (stereo not drawn) [Ioversol] (20 µM)	1.09	0.998	1.01	1.11	0.997 (inactive)	1.11 (inactive)	1.11 (inactive)	0.923 (inactive)	0.975 (inactive)	0.924 (inactive)	1.02 (inactive)	1.12 (inactive)
C=C1c2cccc(O)c2C(O)=C2C(=O)[C@]3(O)C(O)=C(C(N)=O)C(=O)[C@@H](N(C)C)[C@@H]3[C@@H](O)[C@H]12 [Methacycline hydrochloride] (20 µM)	0	0.0377	0.0637	0.836	0.0707 (active)	0.0282 (active)	0.461 (active)	0.177 (active)	0.486 (active)	0.294 (active)	0.536 (active)	0.58 (inactive)
CCCCNC(=O)NS(=O)(=O)c1ccc(C)cc1 [Tolbutamide] (20 µM)	0.926	0.985	0.957	0.746	1.04 (inactive)	1.02 (inactive)	1.01 (inactive)	0.978 (inactive)	0.988 (inactive)	1 (inactive)	1 (inactive)	1.04 (inactive)
CC1(C)[C@@H](OC(=O)CCC(=O)O)CC[C@]2(C)[C@H]3C(=O)C=C4[C@@H]5C[C@@](C)(C(=O)O)CC[C@]5(C)CC[C@@]4(C)[C@]3(C)CC[C@@H]12 [Carbenoxolone disodium salt] (20 µM)	1.06	0.984	0.977	0.91	1.03 (inactive)	0.925 (inactive)	1.04 (inactive)	1.04 (inactive)	1.02 (inactive)	0.999 (inactive)	0.993 (inactive)	1.07 (inactive)
C1CCC(C(CC2CCCCN2)C2CCCCC2)CC1 (stereo not drawn) [Perhexiline maleate] (20 µM)	1.14	1	1	0.952	0.983 (inactive)	1.03 (inactive)	0.771 (active)	1.05 (inactive)	1.01 (inactive)	1.05 (inactive)	1 (inactive)	0.892 (inactive)
NCCNCCNCCNCCN [Tetraethylenepentamine pentahydrochloride] (20 µM)	1	1.1	1.02	0.923	1 (inactive)	1.03 (inactive)	0.952 (inactive)	1.07 (inactive)	0.994 (inactive)	0.955 (inactive)	0.994 (inactive)	0.967 (inactive)
O=C1Nc2ccccc2C1(c1ccc(O)cc1)c1ccc(O)cc1 [Oxyphenisatin] (20 µM)	1.19	1.05	1	0.994	1.03 (inactive)	0.982 (inactive)	0.935 (inactive)	1.04 (inactive)	1 (inactive)	1.01 (inactive)	0.999 (inactive)	0.89 (inactive)
Clc1ccc(CCC(Cn2ccnc2)Sc2c(Cl)cccc2Cl)cc1 (stereo not drawn) [Butoconazole nitrate] (20 µM)	1.12	1.02	0.995	0.621	1.01 (inactive)	1.07 (inactive)	0.514 (active)	0.997 (inactive)	0.992 (inactive)	0.995 (inactive)	0.989 (inactive)	0.623 (active)
Cn1c(=O)cc(N2CCC[C@@H](N)C2)n(Cc2ccccc2C#N)c1=O [Alogliptin benzoate] (20 µM)	1.06	0.955	1.09	1.02	0.923 (inactive)	1.01 (inactive)	0.899 (inactive)	1.01 (inactive)	1.01 (inactive)	0.992 (inactive)	1.01 (inactive)	0.897 (inactive)
O=C(c1ccc(F)cc1)C1CCN(CCn2c(=O)[nH]c3ccccc3c2=O)CC1 [Ketanserin tartrate hydrate] (20 µM)	1.21	0.974	1.02	1.06	1.05 (inactive)	1.18 (inactive)	1.01 (inactive)	1.03 (inactive)	1.02 (inactive)	0.963 (inactive)	1.02 (inactive)	1.02 (inactive)
CC(C)(C)NC(=O)[C@H]1CC[C@H]2[C@@H]3CC[C@H]4NC(=O)C=C[C@]4(C)[C@H]3CC[C@]12C [Finasteride] (20 µM)	1.18	0.998	1.05	1.24	0.977 (inactive)	0.973 (inactive)	1.06 (inactive)	0.983 (inactive)	0.982 (inactive)	0.913 (inactive)	1.01 (inactive)	1.12 (inactive)
CC[C@H]1OC(=O)C[C@@H](O)[C@H](C)[C@@H](O[C@@H]2O[C@H](C)[C@@H](O[C@H]3C[C@@](C)(O)[C@@H](O)[C@H](C)O3)[C@H](N(C)C)[C@H]2O)[C@@H](CC=O)C[C@@H](C)C(=O)/C=C/C(C)=C/[C@@H]1CO[C@@H]1O[C@H](C)[C@@H](O)[C@@H](OC)[C@H]1OC [Tylosin] (20 µM)	0	0.953	0.966	0.0976	0.792 (inactive)	0.0522 (active)	0.0892 (active)	0.849 (inactive)	1.05 (inactive)	0.984 (inactive)	1.02 (inactive)	0.105 (active)
Cc1ccnc2c1NC(=O)c1cccnc1N2C1CC1 [Nevirapine] (20 µM)	0.962	0.959	1.01	0.868	0.914 (inactive)	1 (inactive)	1.12 (inactive)	0.955 (inactive)	1.02 (inactive)	1.02 (inactive)	1.01 (inactive)	1.12 (inactive)
C=C1[C@H](CO)[C@@H](O)C[C@@H]1n1cnc2c(=O)[nH]c(N)nc21 [Entecavir] (20 µM)	0.907	0.934	1.04	1.04	0.969 (inactive)	0.982 (inactive)	0.999 (inactive)	0.972 (inactive)	1 (inactive)	1.04 (inactive)	0.985 (inactive)	0.98 (inactive)
CC(C)COCC(CN(Cc1ccccc1)c1ccccc1)N1CCCC1 (stereo not drawn) [Bepridil hydrochloride] (20 µM)	0.909	0.996	1.11	0.654	0.937 (inactive)	0.913 (inactive)	0.743 (active)	1.03 (inactive)	1.01 (inactive)	1.01 (inactive)	1.01 (inactive)	0.824 (inactive)
CCN(CC)C(=S)SSC(=S)N(CC)CC [Disulfiram] (20 µM)	1.03	0.988	0.991	1.38	1.06 (inactive)	0.992 (inactive)	1 (inactive)	1.09 (inactive)	1.03 (inactive)	0.969 (inactive)	1 (inactive)	0.955 (inactive)
O=C(O)Cc1ccc(-c2ccccc2)cc1 [Felbinac] (20 µM)	1	1.01	1.08	1.01	0.921 (inactive)	0.994 (inactive)	1.01 (inactive)	1.03 (inactive)	0.976 (inactive)	0.989 (inactive)	0.998 (inactive)	1.01 (inactive)
COc1ccc(C(=O)c2ccccc2)c(O)c1 [Oxybenzone] (20 µM)	0.901	0.808	0.963	0.984	0.962 (inactive)	0.954 (inactive)	1.03 (inactive)	0.823 (inactive)	1 (inactive)	1.07 (inactive)	1 (inactive)	0.979 (inactive)
